Reference: PubChem BioAssay AID720706 (Broad Institute, 2013)
Several values for one entry are separate records, joined by “and”; a condition that tells them apart may be missing. Equal entries are not always repeated. Among all 350,000 compounds or so, about 5,500 (1.6%) were called active.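 The calls were made as follows: active = significant combined selectivity score with lowered wild-type GFP, culture density cut under 30%, mutant RFP and density less affected; inactive = any of these conditions unmet.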 For the sample, actives were picked, then their nearest neighbours and some compounds at random.

Experiment: GFP drop in mixed WT/humanized-ribosome E. coli culture – GFP/RFP fluorescence, OD600, single point, bacterial rRNA inhibitor project, primary screen (AID 720706)
Details: E. coli WT GFP vs humanized-ribosome RFP mutants, 24 h; GFP signal change (wild-type ribosome): stronger effect = lower value, DMSO median 0, no signal -100; OD600 change: measured here: OD600 growth, DMSO median 0, no signal -100; RFP signal change: measured here: RFP humanized mutant strains, DMSO median 0, no signal -100, concentration not given here

SMILES | GFP signal change (wild-type ribosome) | OD600 change | RFP signal change
O=C(O)Cc1ccc(NC(=O)Nc2cccc3ccccc23)cc1 | -0.412% (inactive) | 0.56% | -3.8%
CCNC(=O)c1cccc(NC(=O)C2CC(=O)N(CCc3ccccc3)C2)c1 (stereo unspecified) | 8.73% (inactive) | 3.98% | 1.88%
CCC(=O)N1[C@@H](CO)[C@@H](c2ccccc2)C12CN(C(=O)c1cnccn1)C2 | -1.97% (inactive) | -9.38% | 1.42%
Oc1c(Br)cc(/C=N/NC(=S)NCC2CCCO2)cc1Br (stereo unspecified) | -32.6% (active) | -2.28% | 0.247%
O=C(Nc1ccc(Br)cn1)c1ccc([N+](=O)[O-])o1 | -3.84% (inactive) | -3.66% | -3.37%
COc1ccc2c3c([nH]c2c1)[C@H](CO)N(C(=O)CN1CCOCC1)CC31CN(C(C)=O)C1 | 3.07% (inactive) | 2.55% | 0.589%
COc1ccccc1S(=O)(=O)N[C@@H]1CC[C@H](CCn2cc(C3CCCC3)nn2)O[C@H]1CO | 1.1% (inactive) | 3.92% | -3.27%
CCOC(=O)C1=C(c2ccccc2)NC(=S)NC1c1ccc(Cl)cc1 (stereo unspecified) | -8.35% (inactive) | -7.99% | -0.819%
O=C(COC(=O)Cc1c[nH]c2ccccc12)NCCc1ccccc1 | 1.61% (inactive) | -7.07% | 1.57%
COc1cccc(CN(C)C[C@H]2OCc3ccccc3-c3c(n(C)c4ccccc34)C(=O)N([C@@H](C)CO)C[C@@H]2C)c1 | -21.2% (inactive) | -41.4% | 18.9%
Cc1ccccc1CN1C(=O)CSCC1(C)C(=O)Nc1c(C)cccc1C (stereo unspecified) | -3.76% (inactive) | 8.15% | 2.11%
COc1ccc(CN2CCN(Cc3ccc(OC)c(OC)c3OC)CC2)cc1 | 13.2% (inactive) | 19.1% | -0.244%
O=C(C[C@@H]1C[C@@H]2c3cc(NC(=O)c4ccc5c(c4)OCO5)ccc3O[C@@H]2[C@H](CO)O1)NCC1CC1 | -0.47% (inactive) | -2.45% | 1.83%
O=C(O)CSCC(=O)Nc1ccc(C(F)(F)F)cc1 | 9.65% (inactive) | 10.9% | 3.37%
COc1ccc(O)c(C(=O)c2cnc3c(c2)c(-c2ccc(F)cc2)c(C#N)c(=O)n3C)c1 | -17% (active) | 6.31% | 1.18%
CC(C)NC(=O)Nc1cccc2c1O[C@@H](CN(C)C(=O)NC(C)C)[C@@H](C)CN(C)C2=O | -0.63% (inactive) | -5.7% | -0.789%
CN(C)CCOCCOc1ccc(Cl)c2ccccc12 | -18.5% (active) | -8.69% | 3.22%
CCCc1cc(=O)oc2cc(OCC(=O)Nc3ccc(CN4CCOCC4)cc3)c(Cl)cc12 | 0.107% (inactive) | 0.304% | -1.17%
C[C@H](O)C#Cc1cnc2c(c1)C(=O)N([C@@H](C)CO)C[C@@H](C)[C@@H](CN(C)C(=O)Cc1ccccn1)O2 | 7.53% (inactive) | 12.6% | -0.505%

SMILES | GFP signal change (wild-type ribosome) | OD600 change | RFP signal change
O=[N+]([O-])c1cccc(/C=N/Nc2ncc(Br)cn2)c1 | 14.8% (inactive) | 23.4% | 1.61%
CCOc1cc(C=NNC(=O)CCCC(=O)NN=Cc2ccc(O)c(OCC)c2)ccc1O | 4.33% (inactive) | -0.6% | 2.51%
CCN(CC)S(=O)(=O)c1ccc(N2CCOCC2)c(NC(=O)c2ccc(=O)n(C)n2)c1 | 18.6% (inactive) | 11.8% | -3.6%
CCn1c(CNC(=O)c2cc(OC)c(OC)c(OC)c2)cc2cc(C)ccc21 | 15.4% (inactive) | 1.59% | -1.24%
O=C(N/N=C/c1ccc(OCc2ccccc2)cc1)c1ccc(O)cc1 | -18.6% (active) | 6.25% | 7.26%
COc1cccc(S(=O)(=O)N2[C@@H]3CNC[C@H]2C3c2ccc(-c3ccccc3OC)cc2)c1 (stereo partly specified) | -57.9% (inactive) and 6.81% (inactive) | -76.9% and 4.62% | -12.3% and 0.158%
S=c1[nH]nc(-c2cccs2)n1/N=C/c1cn(-c2ccccc2)nc1-c1ccc(Cl)cc1 | 5.75% (inactive) | 18.1% | 0.386%
C[C@@H]1CN([C@H](C)CO)S(=O)(=O)c2ccc(C#CC3CC3)cc2O[C@H]1CN(C)C(=O)C1CCCCC1 | -17.1% (inactive) | -48% | 15.7%
CC(C)NC(=O)N(C)C[C@@H]1OCc2ccccc2-c2c(n(C)c3ccccc23)C(=O)N([C@@H](C)CO)C[C@H]1C | 1.88% (inactive) | -5.55% | -8.97%
Cc1cccc(NC(=O)c2nc(S(=O)(=O)Cc3ccccc3)ncc2Cl)c1 | -14.7% (active) | 11% | -6.12%
C[C@@H]1CN([C@H](C)CO)C(=O)c2cc(-c3cccc(F)c3)cnc2O[C@H]1CN(C)C(=O)Nc1ccccc1F | -2.5% (inactive) | -5.06% | -1.42%
CC1(C)CC(=O)C=C(c2ccc(Cl)c(C(F)(F)F)c2)C1 | 2% (inactive) | -0.255% | -10.1%
O=S(=O)(NCCc1csc(-c2ccccc2)n1)c1cccnc1 | -11.8% (inactive) | -3.96% | 1.22%
CN(C)CCn1c(=S)[nH]c2ccc(Cl)cc2c1=O | 5.19% (inactive) | 0.375% | 2.03%
C[C@H](CO)N1C[C@H](C)[C@@H](CN(C)S(=O)(=O)c2ccc(Cl)cc2)Oc2ccc(NS(=O)(=O)c3cccs3)cc2CC1=O | -3.83% (inactive) | -15.4% | 2.4%
Cc1noc(C)c1S(=O)(=O)N(C)C[C@H]1OCCCC[C@H](C)Oc2ccc(NC(=O)c3ccccc3)cc2C(=O)N([C@@H](C)CO)C[C@H]1C | -1% (inactive) | -0.308% | 2.4%
COc1ccc2c3c(n(C)c2c1)[C@H](CO)N(C(C)=O)CC31CN(Cc2ccc(Cl)cc2)C1 | -5.13% (inactive) | -14.3% | 1.56%
Clc1ccc(Nc2ccc3ccccc3n2)cc1 | -54.6% (active) | -30% | -18%
